# Reference: PubChem BioAssay (EPA / NIEHS)
# The source made the active and inactive calls. How the source made its calls: active means hit-call score of the fitted dose curve at least 0.9, where 1 is the maximum; inactive means score below 0.9.
# Biological target: Transcription factor E2F1 (Homo sapiens) (UniProt Q01094)
# Experiment: ATG_E2F_CIS: Attagene CIS-FACTORIAL HepG2 Assay for human E2F Transcription Factor 1 (AID 2282935)
# Settings: HepG2 Attagene cis-reporter, E2F reporter RNA transcripts; actives raise or lower the signal
# Procedure: ATG_CIS is a cell-based, multiplexed-readout assay that uses HepG2, a human liver cell line, with measurements taken at 24 hours after chemical dosing in a 24-well plate.ATG_E2F_CIS is one of 52 assay component(s) measured or calculated from the ATG_CIS assay. It is designed to make measurements of mRNA induction, a form of inducible reporter, as detected with fluorescence intensity signals by Reverse transcription polymerase chain reaction (RT-PCR) and Capillary electrophoresis technology.Data from the assay component ATG_E2F_CIS was analyzed into 1 assay endpoint. This assay endpoint, ATG_E2F_CIS, was analyzed with bidirectional fitting relative to DMSO as the negative control and baseline of activity. Using a type of inducible reporter, measures of mRNA for gain or loss-of-signal activity can be used to understand the reporter gene at the transcription factor-level as they relate to the gene E2F1. Furthermore, this assay endpoint can be referred to as a primary readout, because this assay has produced multiple assay endpoints where this one serves a reporter gene function. To generalize the intended target to other relatable targets, this assay endpoint is annotated to the dna binding intended target family, where the subfamily is E2F transcription factor.
# Human liver HepG2 cells are transiently transfected with multiple reporter transcription units (MRTUs) in 6-well plates using FuGene 6 reagent (Roche; 3 ml FuGene/1 mg DNA). The MRTU constructs are regulated by a cis-regulating element (promoter). […] A major difference between the CIS and TRANS system is that in CIS activities of endogenous TFs are measured, whereas the TRANS assay evaluates changes in activities of exogenous, chimeric NR-Gal4 proteins. […] At the end of 24 hour incubation, total RNA was isolated using TriZol reagent (Invitrogen). The isolated RNA is then reverse-transcribed using oligo(dT) primer and Mo-MLV reverse transcriptase (Invitrogen) with DNAse I (Ambion) treatment for 30 min. The one-tenth of the produced cDNA was amplified by PCR using Taq DNA polymerase (Invitrogen) and two reporter sequence-specific primers. The PCR products were fluorescently labeled by primer extension with 6-arboxyfluorescein (6-FAM) 5'-labeled reporter sequence-specific primer (2 min at 95 C, 20 s at 68 C and 10 min at 72 C) and these products were digested with 5U of HpaI (New England Biolabs) for 2h at 37 C. The fragments were purified using Qiaquick PCR columns (Qiagen), analyzed on an ABI 3130xL genetic analyzer (Applied Biosystems) with peak positions identified by using a set of X-rhodamine (ROX)-labeled MapMarker1000 molecular weight standards (BioVentures). The raw capillary electrophoresis data was processed using Attagraph software (Attagene).
# Sequence of Transcription factor E2F1 (Homo sapiens) (Q01094 whole entry, looked up): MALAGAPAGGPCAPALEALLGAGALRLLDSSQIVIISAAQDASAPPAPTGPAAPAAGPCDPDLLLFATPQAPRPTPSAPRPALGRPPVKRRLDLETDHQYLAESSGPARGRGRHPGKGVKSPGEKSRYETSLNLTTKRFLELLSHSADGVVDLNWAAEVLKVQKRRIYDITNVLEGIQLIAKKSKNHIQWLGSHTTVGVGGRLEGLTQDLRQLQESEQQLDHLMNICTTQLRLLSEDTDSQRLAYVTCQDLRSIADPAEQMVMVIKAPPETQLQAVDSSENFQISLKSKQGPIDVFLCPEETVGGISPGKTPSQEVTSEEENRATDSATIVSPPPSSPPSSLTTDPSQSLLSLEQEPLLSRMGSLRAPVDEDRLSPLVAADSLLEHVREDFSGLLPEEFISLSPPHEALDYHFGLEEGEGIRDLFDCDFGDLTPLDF
SMILES,outcome,AC50
CCOP(=O)(OCC)Oc1ccc([N+](=O)[O-])cc1,inactive,–
Nc1ccccc1C(=O)Oc1ccc2ccccc2c1,inactive,–
CC(C)CCCCCCCOP(=O)(Oc1ccccc1)Oc1ccccc1,inactive,–
C=C(Cl)CCl,inactive,–
CCCCCCCCCCCC#N,inactive,–
Cl/C=C\CCl,inactive,–
O=C(NCNC(=O)NC1C(=O)NC(=O)N1CO)NC1C(=O)NC(=O)N1CO (stereo not given),inactive,–
CCc1cc(C)cc(CC)c1-c1c(OC(=O)C(C)(C)C)n2n(c1=O)CCOCC2,–,25.8 µM (active)
O=[N+]([O-])C=Cc1ccccc1,inactive,–
C=CC(=O)OCC(CC)CCCC (stereo not given),inactive,–
COC(=O)COc1ccc(Cl)cc1Cl,inactive,–
CC(C)(c1cc(Cl)c(O)c(Cl)c1)c1cc(Cl)c(O)c(Cl)c1,inactive,–
CCN(CC)C(=S)S,inactive,–
CCCCCc1cc(O)cc(O)c1,inactive,–
NNc1ccccc1,inactive,–
O=P1(NCCCl)OCCCN1CCCl (stereo not given),inactive,–
CC(C)(C)C(=O)CCl,inactive,–
CC(C)CCCCCCCOC(=O)c1ccccc1C(=O)OCCCCCCCC(C)C,inactive,–
S=c1[nH]c2ccccc2[nH]1,inactive,–
CCc1cccc(C)c1N(C(=O)CCl)[C@@H](C)COC,inactive,–

SMILES,outcome,AC50
Nc1ccccc1,inactive,–
Cc1ccc(OP(=O)(Oc2ccc(C)cc2)Oc2ccc(C)cc2)cc1 (tested in a mixture with another compound),inactive,–
CC1CCCC1.[C-]#[O+].[C-]#[O+].[C-]#[O+].[Mn],inactive,–
CN1C[C@H](C(=O)N[C@]2(C)O[C@@]3(O)[C@@H]4CCCN4C(=O)[C@H](Cc4ccccc4)N3C2=O)C=C2c3cccc4[nH]cc(c34)C[C@H]21,inactive,–
C=CCO,inactive,–
O=C1Nc2ccc(Cl)cc2C(c2ccccc2)=NC1O (stereo not given),inactive,–
N#CCCCCC#N,inactive,–
CCOC(=O)COc1ccc(Cl)cc1Cl,inactive,–
Oc1ccc(Cl)cc1,inactive,–
C=CCN(CC=C)C(=O)C(Cl)Cl,inactive,–
N#Cc1cccc(C#N)c1,inactive,–
CC1OC(C)OC(C)O1 (stereo not given),inactive,–
Cc1cc(C)c(C2=C(OC(=O)CC(C)(C)C)C3(CCCC3)OC2=O)c(C)c1,inactive,–
Cc1ccc(N(SC(F)(Cl)Cl)S(=O)(=O)N(C)C)cc1,inactive,–
C[C@]12CCC(=O)C(O)=C1CC[C@@H]1[C@@H]2CC[C@]2(C)C(=O)CC[C@@H]12,inactive,–
CCCCOP(=O)(O)OCCCC,inactive,–
N#CCCCl,inactive,–
CC1(C)CC(=O)CC(C)(C)N1[O],inactive,–
COc1ncc(F)c2nc(S(=O)(=O)Nc3c(F)cccc3F)nn12,inactive,–
O=S(=O)(O)O,inactive,–
